# Screening data from PubChem BioAssay.
# LDHA inh: blocks human lactate dehydrogenase A; P00338; purified LDHA, NADH/diaphorase-resazurin fluorescence; hits give low values; activity change, % (values are at about 110 or 230 µM); hit rate 0.15% among 480,000; AID 1347041; in the data active means activity change below about -30%; inconclusive means mostly about -25% to -30%;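 further: plate controls were DMSO wells for no effect and wells without enzyme for full effect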
#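 Remaining NADH was detected by diaphorase (0.133 mg/mL) converting 37 µM resazurin to fluorescent resorufin, read at 0 and 20 minutes. The preceding 5-minute room-temperature reaction used 2 nM LDHA, 0.2 mM sodium pyruvate and 0.06 mM NADH at pH 7.4.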
# Pin1 inh: blocks the human prolyl isomerase Pin1; Pin1 FP peptide displacement, HiFluor488, 10 min; AID 504891; hit rate 0.009% among 390,000; Q13526; Potency, µM (titrated, usually from 115 µM), without a hit: at the top dose activity, negative = inhibition, usual class: inhibitors; active means well fitted inhibition curve with a large enough effect in the polarisation, with a control signal flat, not every such curve was filed as active; inconclusive means small, poorly fitted or top-dose-only effect, or effect the other way, or a change in a side signal; inactive means no such curve, though single readings can be large or run the other way; the % refers to the polarisation; further: potency means the concentration at half of the fitted maximal effect; on the % scale 0 is the no-effect control and ±100 the full control effect
# Target sequence (Q13526 whole entry, looked up): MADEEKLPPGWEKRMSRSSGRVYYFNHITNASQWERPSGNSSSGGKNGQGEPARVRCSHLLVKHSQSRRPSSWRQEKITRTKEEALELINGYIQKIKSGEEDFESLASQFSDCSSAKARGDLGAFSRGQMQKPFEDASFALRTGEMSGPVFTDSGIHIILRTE
# mIDH1 inhibitor: blocks human mutant IDH1 R132H enzyme; Potency, µM (series often up to 76.6 µM), inactives show top-dose activity change, negative = inhibition, most hits filed as inhibitors; IDH1-R132H enzyme, NADPH consumption, diaphorase/resazurin fluorescence; hit rate 0.093% among 390,000; O75874; further: potency means the concentration at half of the fitted maximal effect; on the % scale 0 is the no-effect control and ±100 the full control effect; nearly all actives have a fitted effect of over 65% in size
#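 IDH1-R132H (0.5 ug/mL dispensed) in pH 7.5 Tris buffer was preincubated 30 min with compound, then given a substrate mix of 0.016 mM NADPH and 2 mM alpha-KG for 80 min at room temperature; remaining NADPH was read by diaphorase/resazurin fluorescence.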
# Vif-APOBEC3F blk: blocks the Vif interaction with APOBEC3F; HeLa A3F-eYFP + Vif (tagged APOBEC3F with the HIV-1 protein that degrades it), YFP fluorescence increase; Potency, µM (doses to about 46.1 µM), for inactives: at the top dose activity, negative = active; hit rate 0.2% among 390,000; further: potency means the concentration at half of the fitted maximal effect; % of control where 0% means no effect; nearly all actives have a fitted effect of over 65% in size
#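 HeLa cells stably expressing A3F-eYFP plus Vif, plated and incubated overnight at 37 deg C, then exposed to compounds overnight at 37 deg C. Blocked degradation read as raised yellow fluorescence (Ex 488/Em 500-530).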
# Vif-APOBEC3G blk: blocks the Vif interaction with human APOBEC3G; Q9HC16; HeLa A3G-eYFP + Vif (tagged APOBEC3G with the HIV-1 protein that degrades it), YFP fluorescence, overnight; Potency, µM (series often up to 46.1 µM), inactives show at the top dose activity, negative = active, most hits filed as inhibitors; hit rate 0.076% among 410,000; AID 602310; further: potency means the concentration at half of the fitted maximal effect; on the % scale 0 is the no-effect control and ±100 the full control effect; nearly all actives have a fitted effect of over 60% in size
#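 Read-out is eYFP fluorescence (Ex 488/Em 500-530) from Vif-expressing HeLa A3G-eYFP cells; more signal means A3G escaped Vif-mediated degradation. Cells plated overnight, compound pinned in, incubated overnight at 37 deg C.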
# Tb PGK inh: T. brucei PGK inhibition. P07378. PGK/GAPDH coupled, Kinase-Glo luminescence, 60 min. Potency, µM (doses to about 57.5 µM), for the others: at the highest dose activity change, negative = inhibition, hits mostly inhibitors. hit rate 0.043% among 380,000. AID 602233; further: potency means the concentration at half of the fitted maximal effect; on the % scale 0 is the no-effect control and ±100 the full control effect; nearly all actives have a fitted effect of over 60% in size
# Target sequence (P07378 whole entry, looked up): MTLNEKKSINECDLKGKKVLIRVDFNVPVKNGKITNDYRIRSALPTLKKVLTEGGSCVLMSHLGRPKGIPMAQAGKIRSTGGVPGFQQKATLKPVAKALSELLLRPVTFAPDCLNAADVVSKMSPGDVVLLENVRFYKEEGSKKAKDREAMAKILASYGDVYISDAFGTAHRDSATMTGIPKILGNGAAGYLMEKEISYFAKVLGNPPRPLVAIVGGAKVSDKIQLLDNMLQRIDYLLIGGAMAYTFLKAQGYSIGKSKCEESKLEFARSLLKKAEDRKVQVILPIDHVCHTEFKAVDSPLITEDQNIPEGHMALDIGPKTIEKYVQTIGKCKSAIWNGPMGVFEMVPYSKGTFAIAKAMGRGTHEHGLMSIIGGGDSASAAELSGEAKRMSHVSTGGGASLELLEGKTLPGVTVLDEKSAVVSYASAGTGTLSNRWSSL
#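 Recombinant glycosomal PGK reaction used 1,3-bisphosphoglycerate generated in-well by GAPDH (100nM final) in 100mM TEA pH 7.6, 5mM MgCl2, 0.01% Tween-20. After 60 minutes at room temperature, ATP was read by Kinase-Glo Plus luminescence end-point.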
# Starred values were filed as active, the others as inactive; i = inactive; ? = inconclusive; · = no result given. An excerpt weighted towards active compounds, which were near 0.49% of everything screened. Unless noted, the call rests on the fitted dose curve; in most records, active means well fitted curve in the direction sought with a large enough effect; inconclusive means small, poorly fitted or top-dose-only effect, or another doubt; inactive means no such curve, though single readings can be large; an effect the other way counts as inactive or inconclusive.
SMILES,LDHA inh,Pin1 inh,mIDH1 inhibitor,Vif-APOBEC3F blk,Vif-APOBEC3G blk,Tb PGK inh
Cc1ccc(C(=O)O/N=C(\N)c2ccccn2)c(C)c1,-6,-3%,4%,6%,-6%,16µM*
Cc1cc(Cl)ccc1Nc1nc(N)c(C(=O)c2ccc(F)cc2)s1,-1,·,·,·,·,·
CN(C)c1ccc(/C=N/NC(=O)c2ccccc2Cl)cc1,-7,2%,-2%,2%,10µM*,7%
COC1=C/C(=C/c2c(N)n3nc(-c4ccc(C)cc4)sc3nc2=O)C=CC1=O,-30*,?,4%,11µM*,-18%,-18%
Cc1[nH]c2ccccc2c1C(=O)C(C)OC(=O)c1ccc2c(c1)NC(=O)CS2 (configuration not stated),-21,·,·,·,·,·
CC(=O)N1N=C(c2ccc(F)cc2)CC1c1ccc2nccnc2c1 (configuration not stated),2,·,·,·,·,·
COc1ccccc1-n1cnnc1SCC(=O)NC(C)c1ccc(-c2ccccc2)cc1 (configuration not stated),3,·,·,·,·,·
O=C(NC(=S)Nc1c(Cl)cc(Cl)cc1Cl)c1ccccc1,-9,·,-2%,4.5µM*,2%,-4%
CSc1c[n+]2c(n1C)CCC2,-34*,-4%,2%,-5%,-3%,·
Cc1ccc(N2C(=O)CSCC2=O)cc1,-2,5%,3%,1%,-2%,3%
CCCC(C)NC(=O)Nc1cc(C(=O)NC)ccc1C (configuration not stated),1,·,·,·,·,·
CCN(CC)CCN(C(=O)/C=C/c1cccs1)c1nc2ccc(F)cc2s1,-2,-6%,-2%,-16%,0%,i
CC(Oc1ccc(Cl)cc1)C(=O)Nc1ccc(N2CCN(C)CC2)nc1 (configuration not stated),-12,·,·,·,·,·
CS(=O)(=O)N1CCN(C2C3CC4CC(C3)CC2C4)CC1 (configuration not stated),-32*,-9%,0%,-3%,-1%,-4%
S=C(NN=C1CCCCCC1)NC1CCCCC1,1,·,·,·,·,·
CCOCCCNC(=O)/C(C#N)=C/c1ccc([N+](=O)[O-])o1,36,?,-1%,13µM*,?,-3%
O=S(=O)(Nc1nc2ccccc2nc1N1CCc2ccccc2C1)c1ccc(Br)cc1,1,?,2%,22µM*,-22%,i
O=C(CSc1ncccn1)N1CCN(C(c2ccccc2)c2ccccc2)CC1,-56*,4%,2%,-1%,1%,-10%
CCOc1c(Cl)cc(/C=N/NC(N)=S)cc1OC,-5,10%,6%,11µM*,1%,i
CCN(CC(=O)Nc1cc(Cl)ccc1OC)CC(=O)NC1CCS(=O)(=O)C1 (configuration not stated),-36*,-17%,2%,-16%,4%,-2%
CCCN(C(=O)c1ccc2c(=O)n3c(nc2c1)CCCC3)c1ccc(C(C)C)cc1,1,·,·,·,·,·
CC(C)(C)c1ccc(-c2nnc(SCC(=O)NCc3ccco3)n2Cc2ccco2)cc1,10,·,·,·,·,·
CCOC(=O)/C=c1/s/c(=C/c2ccc3cc(OC)ccc3c2)c(=O)n1CC(=O)NCC1CCCO1 (configuration not stated),1,?,1%,7.1µM*,0%,i
CCCN(C)Cc1ccc(C(=O)OC)cc1,7,·,·,·,·,·
O=C(N/N=C/c1ccc(-c2ccc(S(=O)(=O)Nc3ncccn3)cc2)o1)c1cc2ccccc2cc1O,-46*,?,-6%,6%,0%,?
SMILES,LDHA inh,Pin1 inh,mIDH1 inhibitor,Vif-APOBEC3F blk,Vif-APOBEC3G blk,Tb PGK inh
C=C(/C=C/c1ccc(N(C)C)cc1)c1nc2ccccc2s1,0,·,·,·,11µM*,·
CN(Cc1ccc2c(c1)OCO2)C(=O)c1nn(-c2ccccc2)c(=O)c2ccccc12,-35*,·,·,·,·,·
CCc1cc(C(=O)O)sc1-c1ccc(C)cc1,2,·,·,·,·,·
C=CCN1C(=O)/C(=C/c2ccc(OCC(=O)O)cc2)S/C1=N/c1nccs1,-5,12%,0%,8%,1%,0%
CSc1ccccc1NC(=O)CN(C)CC(=O)Nc1ccccc1F,-31*,6%,5%,-9%,-11%,0%
O=c1c2ccccc2nc(/C=C/c2ccc([N+](=O)[O-])o2)n1CCCO,0,?,7%,22µM*,?,-3%
CCN(CC)C(=O)Cn1c(C)c(/C=C/c2cc[n+](C)cc2)c2ccccc21,2,?,-4%,?,7.9µM*,7%
O=c1c2ccccc2nc(/C=C/c2ccc([N+](=O)[O-])cc2)n1CCCO,1,35%,5%,8%,-24%,-9%
Cc1cc(C)c(NC(=O)C2CCCC2)c(C)c1,8,·,·,·,·,·
O=C(NC(=S)Nc1cccc(NC(=S)NC(=O)c2ccccc2)c1)c1ccccc1,5,?,-2%,-8%,-17%,i
N#Cc1c(C(F)(F)F)cc(-c2cccs2)nc1SCC(=O)Nc1cccc(C(F)(F)F)c1,-5,?,-6%,10µM*,?,0%
COc1cccc(NC(=O)N(C)C[C@@H]2Oc3cc(Br)ccc3S(=O)(=O)N([C@@H](C)CO)C[C@H]2C)c1,-1,·,0%,0%,0%,9%
COc1ccc(-c2nc3cc(NC(=O)c4cccc(Br)c4)ccc3o2)cc1,8,·,·,·,·,·
CCOC(=O)c1cnc(SCC(=O)Nc2cccc(Cl)c2C)nc1N,5,·,·,·,·,·
C/C(=N/Nc1ccc([N+](=O)[O-])cc1)c1c[nH]c2ccccc12,-2,?,1%,6.3µM*,?,-7%
O=C(O)c1ccc(N2CCCCCC2)c(N2C(=O)c3ccccc3C2=O)c1,-5,-2%,-1%,-2%,-1%,-11%
Nc1nc(NCc2ccccc2)sc1C(=O)c1ccc(Cl)cc1,12,·,·,·,·,·
CCCCNc1cc(N2CCN(C3CCCCC3)CC2)c2noc3c2c1C(=O)c1ccccc1-3,12,30%,-1%,?,?,0%
O=C(CCC1CCCC1)NC1CCCc2ccccc21 (configuration not stated),-6,·,·,·,·,·
COc1ccc(OC)c(N=c2ssnc2Cl)c1,3,-2%,-4%,-3%,-6%,1%
N=C1S/C(=C\c2ccc(-c3cccc(Cl)c3)o2)C(=O)N1c1nccs1,-5,14%,3%,25µM*,-4%,-4%
COc1ccc(C2=CC3=C(Br)C(=O)C(C)(OC(=O)C4CCCC4)C(=O)C3=CO2)cc1 (configuration not stated),10,?,-13%,5%,1%,18µM*
CCCNc1nc2ccccc2nc1C(=O)Nc1cccc(C)c1,-1,·,·,·,·,·
